In PubChem BioAssay (NCATS):
Records with an inconclusive call do not appear. Unmarked numbers belong to inactive results. Calls of active or inactive are those of the source. Calls follow the shape of the dose curve; as a rule, active = well fitted inhibition curve with a large enough effect; inconclusive = small, poorly fitted or top-dose-only effect; inactive = flat fitted curve, though single readings scatter.
% is scaled to controls: 0 for no effect and ±100 for the full control effect.

These molecules were tested on KB-3-1 (assay: Cytotoxic Profiling of Annotated Libraries Using Quantitative High-Throughput Screening (AID 1296008; also: nearly all actives have a fitted effect of over 60% in size)). Details: Five cell lines viability, CellTiter-Glo ATP luminescence, 48-72 h; max response: hits give low values.
Procedure, shortened: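 Cytotoxicity was measured as CellTiter-Glo ATP luminescence, read after 10 min at room temperature. Compound treatment of the cells lasted 48 or 72 hr at 37 degrees Celsius in a qHTS format.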
`CC1(CO)CC2C(O)C(=O)C3(CO)CC3(C)C2C1` (centres undefined) showed a max response of 2.2%. Work on `O=C(COc1ccc(Cl)cc1)NC1CCC(NC(=O)COc2ccc(Cl)cc2)CC1` (centres undefined) yielded a max response of -4.12%. For `OC[C@H]1O[C@@H](OC(CCCCc2ccc(O)cc2)CCc2ccc(O)cc2)[C@H](O[C@@H]2OC[C@](O)(CO)[C@H]2O)[C@@H](O)[C@@H]1O` (some centres undefined), the outcome was “inactive”. `C=C1CCC[C@]2(C)C[C@]3(O)OC(=O)C(C)=C3C[C@@H]12` was tested, and the outcome was “inactive”. `Nc1ncnc2c1ncn2[C@H]1CCCO1` was tested, and the outcome was “inactive”. `CC1=C2[C@@H]([C@H](C)CC[C@H]2/C=C(\C)C(=O)O)[C@H](O)C1` showed a max response of 3.15%. `CC1=CC(=O)CC(C)(C)C1CCC(C)OC1OC(COC(=O)c2cc(O)c(O)c(O)c2)C(O)C(O)C1O` (centres undefined) was tested, and the outcome was “inactive”. With `COC(=O)[C@H](CC1C=NC=N1)NCC12CC3CC(CC(C3)C1)C2` (some centres undefined) the max response was 1.43%. Work on `CC1(C)CCCC2(C)C3=C(C(=O)OC3O)C(O)CC12` (centres undefined) yielded a max response of 2.72%. Molecule `CC(=O)O[C@@H]1C[C@@]23C[C@@]24CC[C@H](OC2OC[C@@H](O)[C@H](O)[C@H]2O)C(C)(C)[C@@H]4CC[C@H]3[C@]2(C)CC3OC4(C[C@@H](C)C3[C@@]12C)OCC1(C)OC14` (some centres undefined) has a max response of -4.87%. `C=CC1C(O[C@@H]2O[C@H](CO)[C@@H](O)[C@H](O)[C@H]2O)OC=C(C(=O)OC)C1CC(=O)O` (some centres undefined) showed a max response of 9.2%. Work on `C#Cc1cnc2[nH]c(=O)n(C(CC)CC)c2n1` yielded a max response of 8.63%. `CC(C)C(=O)O[C@@H]1[C@@H](O)[C@@H](O[C@H]2O[C@H](CO)[C@@H](O)[C@H](O)[C@H]2O)O[C@H](CO)[C@H]1O` gave a max response of 3.97%. For `COc1cc(C)c(C(=O)O[C@H]2[C@@H](O)[C@H](n3ccc(=O)[nH]c3=O)O[C@@H]2CO)c(OC)c1`, the max response was -4.86%. In the case of `C[C@@H]1O[C@@H](OC[C@H]2O[C@@H](OCC3CCC4CC3C4(C)C)[C@H](O)[C@@H](O)[C@@H]2O)[C@H](O)[C@H](O)[C@H]1O` (some centres undefined), the max response is reported as 6.44%. In the case of `CC1=CC(=O)C[C@H]2[C@@H]1CC[C@@H](C)[C@]21CO[C@H](c2ccoc2)C1=O`, the max response is reported as -0.71%. `CC(C)c1ccc(CC(=O)N2CCC[C@@H](c3cccc(OC(C)(C)C(=O)O)c3)C2)cc1` was tested, and the outcome was “inactive”. In the case of `CC(=O)NC(CCC(=O)O)C(=O)NCCc1ccc(O)cc1` (centres undefined), the outcome is reported as “inactive”. In the case of `C=C[C@H]1[C@H](O[C@@H]2O[C@H](CO[C@@H]3OC[C@](O)(CO)[C@H]3O)[C@@H](O)[C@H](O)[C@H]2O)OC=C2C(=O)OCC[C@H]21`, the outcome is reported as “inactive”. With `c1ccc(Nc2nc3c(s2)CCCc2[nH]ncc2-3)nc1` the outcome was “inactive”. `COC(=O)C1C(CC(C)=O)C=CC(O)C12Oc1cc(C)cc(O)c1C2=O` (centres undefined) gave a max response of 4.45%. `COC(=O)C1=C[C@@H](O)[C@@H](O)[C@H](O[C@@H]2O[C@H](COC(=O)/C=C/c3ccccc3)[C@@H](O)[C@H](O)[C@H]2O)C1` showed a max response of 3.55%. With `C/C=C(\C)C(=O)O[C@@H](C)[C@H]1CC[C@]2(O)C3CCC4C[C@@H](OC5CC(OC)C(OC6CC(OC)C(OC7CC(OC)C(OC8OC(C)C(OC9OC(CO)C(O)C(O)C9O)C(OC)C8O)C(C)O7)C(C)O6)C(C)O5)CC[C@]4(C)C3[C@H](O)[C@@H](O)[C@]12C` (some centres undefined) the outcome was “inactive”. Work on `C[C@@]12C[C@]3(O)O[C@H](O1)[C@]1(COC(=O)c4ccccc4)[C@H]3C[C@@]12O[C@@H]1O[C@H](COC(=O)c2ccccc2)[C@@H](O)[C@H](O)[C@H]1O` yielded a max response of 1.05%. For `C/C=C(\C)C(=O)O[C@H]1[C@H](O)[C@]2(COC(C)=O)[C@H](O)C[C@]3(C)C(=CCC4[C@@]5(C)CC[C@H](O[C@@H]6O[C@H](C(=O)O)[C@@H](O[C@@H]7O[C@H](CO)[C@@H](O)[C@H](O)[C@H]7O)[C@H](O)[C@H]6O[C@@H]6O[C@H](CO)[C@@H](O)[C@H](O)[C@H]6O)[C@](C)(CO)C5CC[C@]43C)[C@@H]2CC1(C)C` (some centres undefined), the outcome was “inactive”. `CCC(CC)n1ccc2c(C(=O)NCc3c(C)cc(C)[nH]c3=O)cc(C#N)cc21` was tested, and the max response was 2.42%. In the case of `COc1cc(O[C@@H]2O[C@H](CO)[C@@H](O)[C@H](O)[C@H]2O)c(CCC(=O)OC[C@H]2O[C@@H](Oc3cc(OC)c(C4OC(=O)C(C)(O)C4O)cc3CCC(=O)O)[C@H](O)[C@@H](O)[C@@H]2O)cc1C1OC(=O)C(C)(O)C1O` (some centres undefined), the max response is reported as 9.44%. With `CC(=O)O[C@H]1C[C@@H]2[C@]3(CC[C@]4(C)[C@@H](C5(C)CCC(C(C)(C)O)O5)[C@@H](O)C[C@@]24C)C[C@@]32CC[C@H](O[C@@H]3OC[C@@H](O)[C@H](O)[C@H]3O)C(C)(C)[C@H]12` (some centres undefined) the outcome was “inactive”. `CC1(C)CCC[C@@]2(C)[C@H]1[C@H](O)C=C1COC(=O)[C@@]12O` gave a max response of 4.4%.
